According to PubChem BioAssay (Tox21):
Inconclusive results are not listed. Where a call stands in place of a potency, no number is given. Calls of active or inactive are those of the source. Calls come from the whole dose curve; as a rule, active = well fitted activation curve with a large enough effect in the repeat runs; inconclusive = weak or mixed curves; inactive = flat fitted curve, though single readings scatter.

Assay: A CellTox Green Cytotoxicity Assay to monitor cytotoxicity in HEK293 cells - 40 hour (AID 1224871); note: nearly all actives have a fitted effect of over 45% in size
Conditions: CellTox Green fluorescence; series mostly up to 76.8 µM
From the text: National Center for Advancing Translational Sciences [NCATS]
NIH Chemical Genomics Center [NCGC]
U.S. Environmental Protection Agency [EPA]
National Institutes of Environmental Health Sciences [NIEHS]
National Toxicology Program [NTP]
Cell-based models are critical for drug discovery. Determining the natural cytotoxic effects resulting from test compounds is an essential research activity. A CellTox Green Cytotoxicity Assay to monitor cytotoxicity in real time of continues cell culture during 40 hours of the compound treatment was used to screen Tox21 10K library compounds in Hek293 cells. CellTox Green Cytotoxicity Assay is a nonlytic, homogeneous, biofluorescent method to measure cytotoxicity in cell culture after experimental manipulation. The assay system uses a proprietary asymmetric cyanine dye that is excluded from viable cells but preferentially stains the dead cell's DNA. […] Viable cells produce no appreciable increases in fluorescence. Therefore, the fluorescence signal produced by the binding interaction with dead cell DNA is proportional to cytotoxicity.
The mixture of Hek293 cell suspension and reagents were dispensed at 600cells/6 ul/well in 1536-well tissue culture treated black solid bottom plates using a Multidrop dispenser. After the assay plates were incubated at a 37 C/5% CO2 incubator for 5 hours, 23 nL of compounds dissolved in DMSO, positive and negative controls was transferred to the assay plate by a pintool work station. The plates were incubated at 37 C for 40 hours. The fluorescence intensity were measured at 0h, 8h, 16h, 24h, 32h and 40h time points using ViewLux plate reader during compound treatment.
Potency is the fitted concentration of half-maximal effect.

| Structure (SMILES) | Potency | cytotoxicity increase |
| --- | --- | --- |
| CCO[Si](C)(CCCOCC1CO1)OCC (stereo not given) | inactive |  |
| COc1cc(NS(=O)(=O)c2ccc(N)cc2)nc(C)n1 | inactive |  |
| CC(C(=O)O)c1ccc(C(=O)c2cccs2)cc1 (stereo not given) | inactive |  |
| CC(C)(C)C(O)/C=C/c1ccc2c(c1)OCO2 (stereo not given) | inactive |  |
| Nc1ccn([C@H]2CS[C@@H](CO)O2)c(=O)n1 | inactive |  |
| CC1=C2[C@@H]([C@H](C)CC[C@H]2/C=C(\C)C(=O)O)[C@H](O)C1 | inactive |  |
| C=CC(=O)O | inactive |  |
| Cc1cc(CCCOc2c(C)cc(-c3noc(C(F)(F)F)n3)cc2C)on1 | inactive |  |
| CC(C)CC(O)CC(C)C | inactive |  |
| O=C(O)CCCc1c[nH]c2ccccc12 | inactive |  |
| FC(F)(F)C(F)(F)C(F)(F)C(F)(F)CCI | inactive |  |
| CC(=O)NCCO | inactive |  |
| Nc1ccc(S(=O)(=O)NCc2ccccc2)cc1 | inactive |  |
| O=C(O)/C=C/c1ccc(O)c(O)c1 | inactive |  |
| COc1ccc(-c2cc(=S)ss2)cc1 | inactive |  |
| CCCOC(=O)c1c(Cl)c(Cl)c(Cl)c(Cl)c1C(=O)OCCC | inactive |  |
| Cc1ccc2nc(N)[nH]c(=O)c2c1Sc1ccncc1 | inactive |  |
| Cc1ccc2c(c1[N+](=O)[O-])C(=O)c1ccccc1C2=O | inactive |  |
| CC[C@@H](CO)NCCN[C@@H](CC)CO | inactive |  |
| CC1CCc2nccnc21 (stereo not given) | inactive |  |

| Structure (SMILES) | Potency | cytotoxicity increase |
| --- | --- | --- |
| COc1cc(NC(C)CCCN)c2ncccc2c1 (stereo not given) | inactive |  |
| CO[C@@H]1[C@@H](OC)[C@H](C)[C@@](O)(CC(=O)O)O[C@H]1[C@H](C)[C@H]1O[C@@]2(CC[C@@](C)([C@H]3CC[C@@](C)([C@@H]4O[C@@H]([C@H]5O[C@](C)(O)[C@H](C)C[C@@H]5C)C[C@@H]4OC4C[C@H](OC)[C@@H](OC)[C@H](C)O4)O3)O2)C[C@H](O)[C@H]1C (stereo not given in full) | 4.77 µM (active) |  |
| O=C1OC[C@H](Cc2cccc(O)c2)[C@H]1Cc1cccc(O)c1 | inactive |  |
| Nc1nc(-c2ccc([N+](=O)[O-])cc2)cs1 | inactive |  |
| BrC(Br)C(Br)Br | inactive |  |
| CCCCCC | inactive |  |
| CSSc1ccoc1C | inactive |  |
| CCCCCCCCCCCCCOS(=O)(=O)O | inactive |  |
| COc1ccc(N)c([N+](=O)[O-])c1 | inactive |  |
| O=C1OC(=O)c2c(Br)c(Br)c(Br)c(Br)c21 | inactive |  |
| O=C(O)c1cccc(C[C@@H]2COc3ccc(OCc4nc5cc(F)ccc5s4)cc3[C@@H]2O)c1 | inactive |  |
| CC(C)C(=O)OCCOc1ccccc1 | inactive |  |
| COc1cc(OC)c2ccc(=O)oc2c1 | inactive |  |
| CC(=O)N[C@@H](Cc1ccc(O)cc1)C(=O)O | inactive |  |
| CCCCCCC(CO)CCCC (stereo not given) | inactive |  |
| CCc1ccc(C)cc1 | inactive |  |
| CC(C)C(O)C(C)(C)CO (stereo not given) | inactive |  |
| CCCCCCCCCCCCCCN(C)C |  | -34.7% [at 15.8 µM] (inactive) |
| CCOC(=O)c1c(N)sc2c1CCN(Cc1ccccc1)C2 | inactive |  |
| CCCCCc1ccco1 | inactive |  |
